# Compounds without any hit were thinned out: in the full panel of roughly 79,000, 15% have a hit. Values without a mark were called inactive. Calls of active or inactive are those of the source. Cut-off read from the data, not from the text of the source: active = growth inhibition above about 70%; inactive = the rest.
# Experiments:
# [1] = NCI Yeast Anticancer Drug Screen. Data for the rad52 strain (AID 147);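 note: 0% = growth of vehicle-treated control cultures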; settings: S. cerevisiae rad52 mutant growth inhibition, stronger effect = higher value
# In short: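 Growth of repair-deficient yeast cells was compared between compound-treated and vehicle-treated cultures to give percent inhibition.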
# [2] = NCI Yeast Anticancer Drug Screen. Data for the wt1 strain (AID 149);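 note: 0% = growth of vehicle-treated wt1 cultures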; settings: S. cerevisiae wt1 strain (SPY 50644) growth inhibition, stronger effect = higher value
# In short: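 Compounds are added to wt1 yeast cultures. Growth is then measured. Inhibition is expressed relative to vehicle-treated controls.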
# [3] = NCI Yeast Anticancer Drug Screen. Data for the rad50EPP+ strain (AID 151);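 note: 0% = growth of vehicle-treated control cultures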; settings: S. cerevisiae rad50 mutant strain, stronger effect = higher value
# In short: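 Measured: growth inhibition of rad50EPP+ yeast. Reference: vehicle-treated controls. Screen uses strains with defined genetic alterations in DNA damage repair or cell cycle control.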
# [4] = NCI Yeast Anticancer Drug Screen. Data for the mgt1 strain (AID 153); settings: S. cerevisiae mgt1 mutant growth inhibition, stronger effect = higher value
# In short: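 Compounds were applied to mgt1 mutant yeast, and growth was then compared against vehicle-treated control cultures to give percent inhibition.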
# [5] = NCI Yeast Anticancer Drug Screen. Data for the rad50 strain (AID 155);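 note: 0% = growth of vehicle-only cultures of the same strain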; settings: S. cerevisiae rad50 strain growth inhibition, stronger effect = higher value
# In short: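 Inhibition values express reduced yeast growth in compound-treated cultures relative to vehicle-treated controls.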
# [6] = NCI Yeast Anticancer Drug Screen. Data for the mec2-1 strain (AID 157); settings: S. cerevisiae mec2-1 strain, stronger effect = higher value
# In short: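 Compounds were applied to mec2-1 yeast cells. Their growth was then compared with that of vehicle-treated cultures to give growth inhibition.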
# [7] = NCI Yeast Anticancer Drug Screen. Data for the rad14 strain (AID 159);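 note: 0% = growth of vehicle-treated control cultures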; settings: S. cerevisiae rad14 strain growth inhibition, stronger effect = higher value
# In short: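 A mutant yeast strain defective in DNA damage repair is treated with compound; inhibition of its growth is scored against untreated, vehicle-exposed cultures.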
# [8] = NCI Yeast Anticancer Drug Screen. Data for the sgs1 mgt1 strain (AID 161);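 note: 0% = growth of cultures given vehicle only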; settings: S. cerevisiae sgs1 mgt1 strain, stronger effect = higher value
# In short: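 Yeast cells carrying a defined DNA-repair defect were exposed to test compounds. Growth inhibition was measured relative to vehicle-treated controls.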
# [9] = NCI Yeast Anticancer Drug Screen. Data for the CLN2oe strain (AID 163);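 note: 0% = growth of vehicle-only control cultures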; settings: S. cerevisiae CLN2oe strain, stronger effect = higher value
# In short: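 Cells of an engineered yeast line with disturbed cell-cycle regulation are treated with compound. Inhibition of growth is then calculated relative to the vehicle-treated reference.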
# [10] = NCI Yeast Anticancer Drug Screen. Data for the cln2 rad14 strain (AID 165);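 note: 0% = growth equal to vehicle treated cultures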; settings: S. cerevisiae cln2 rad14 strain, stronger effect = higher value
# In short: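 Strain: cln2 rad14 yeast, altered in cell cycle control and DNA damage repair. Read-out: growth inhibition vs vehicle.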
# [11] = NCI Yeast Anticancer Drug Screen. Data for the bub3 strain (AID 167); settings: S. cerevisiae bub3 mutant strain, stronger effect = higher value
# In short: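 Steps: expose the mutant yeast strain to compound; grow alongside vehicle-treated cultures; measure growth; express inhibition against the vehicle cultures.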
# [12] = NCI Yeast Anticancer Drug Screen. Data for the wt2 strain (AID 169);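 note: 0% = growth of vehicle-treated yeast cultures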; settings: S. cerevisiae wt2 strain growth inhibition, stronger effect = higher value
# In short: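 Growth of compound-treated yeast is measured and expressed as inhibition relative to vehicle-only controls.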
# [13] = NCI Yeast Anticancer Drug Screen. Data for the mlh1 strain (AID 171);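 note: 0% = growth of vehicle-treated control cultures of the same strain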; settings: S. cerevisiae mlh1 strain growth inhibition, stronger effect = higher value
# In short: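 Test agents were incubated with yeast bearing a defined DNA damage repair or cell cycle control alteration; values are growth inhibition normalised to vehicle-treated cultures.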
# [14] = NCI Yeast Anticancer Drug Screen. Data for the sgs1 strain (AID 173);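 note: 0% = growth of vehicle-only control cultures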; settings: S. cerevisiae sgs1 mutant, stronger effect = higher value
# In short: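 Strain with an altered DNA repair or cell cycle pathway exposed to compound. Growth then measured. Value = inhibition versus vehicle control.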
# [15] = NCI Yeast Anticancer Drug Screen. Data for the mlh1 rad18 strain (AID 175); settings: S. cerevisiae mlh1 rad18 strain growth inhibition, stronger effect = higher value
# In short: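 A repair-deficient yeast strain is exposed to test compound, and growth is scored relative to vehicle-treated controls.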
# [16] = NCI Yeast Anticancer Drug Screen. Data for the rad18 strain (AID 177); settings: S. cerevisiae rad18 mutant growth inhibition, stronger effect = higher value
# In short: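 DNA-repair-defective yeast; compound treatment; growth inhibition scored against vehicle.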
# [17] = at 5.0 µM (retest, dose inferred, filed as 0.5)
# [18] = at 50.0 µM (retest, dose inferred, filed as 5.0)
structure (smiles),measurement,setting,value
C1=CCN([B-](c2ccccc2)[C+]2CCCCC2)C=C1,growth inhibition,[1]; at 1.2 µM,-3%
same,growth inhibition,[1]; at 3.7 µM,-4%
same,growth inhibition,[1]; at 11.0 µM,1%
same,growth inhibition,[1]; at 33.0 µM,58%
same,growth inhibition,[1]; at 100.0 µM,98% (active)
same,growth inhibition,[2]; at 1.2 µM,-1%
same,growth inhibition,[2]; at 3.7 µM,-2%
same,growth inhibition,[2]; at 11.0 µM,1%
same,growth inhibition,[2]; at 33.0 µM,64%
same,growth inhibition,[2]; at 100.0 µM,98% (active)
same,growth inhibition,[3]; at 1.2 µM,-3%
same,growth inhibition,[3]; at 3.7 µM,-4%
same,growth inhibition,[3]; at 11.0 µM,-3%
same,growth inhibition,[3]; at 33.0 µM,2%
same,growth inhibition,[3]; at 100.0 µM,22%
same,growth inhibition,[4]; at 1.2 µM,-2%
same,growth inhibition,[4]; at 3.7 µM,-1%
same,growth inhibition,[4]; at 11.0 µM,0%
same,growth inhibition,[4]; at 33.0 µM,44%
same,growth inhibition,[4]; at 100.0 µM,99% (active)
same,growth inhibition,[5]; at 1.2 µM,-3%
same,growth inhibition,[5]; at 3.7 µM,-49%
same,growth inhibition,[5]; [17],-2%
same,growth inhibition,[5]; at 11.0 µM,16%
same,growth inhibition,[5]; at 33.0 µM,70% (active)
same,growth inhibition,[5]; [18],86% (active)
same,growth inhibition,[5]; at 50.0 µM,98.9% (active)
same,growth inhibition,[5]; at 100.0 µM,99% (active)
same,growth inhibition,[6]; at 1.2 µM,-1%
same,growth inhibition,[6]; at 3.7 µM,-2%
same,growth inhibition,[6]; [17],-4%
same,growth inhibition,[6]; at 11.0 µM,4%
same,growth inhibition,[6]; at 33.0 µM,76% (active)
same,growth inhibition,[6]; [18],96% (active)
same,growth inhibition,[6]; at 50.0 µM,98.7% (active)
same,growth inhibition,[6]; at 100.0 µM,99% (active)
same,growth inhibition,[7]; at 1.2 µM,-1%
same,growth inhibition,[7]; at 3.7 µM,-2%
same,growth inhibition,[7]; at 11.0 µM,1%
same,growth inhibition,[7]; at 33.0 µM,28%
same,growth inhibition,[7]; at 100.0 µM,99% (active)
same,growth inhibition,[8]; [17],-5%
same,growth inhibition,[8]; [18],92% (active)
same,growth inhibition,[8]; at 50.0 µM,99.2% (active)
same,growth inhibition,[9]; at 1.2 µM,-6%
same,growth inhibition,[9]; at 3.7 µM,-6%
same,growth inhibition,[9]; at 11.0 µM,1%
same,growth inhibition,[9]; at 33.0 µM,32%
same,growth inhibition,[9]; at 100.0 µM,95% (active)
same,growth inhibition,[10]; [17],-1%
same,growth inhibition,[10]; [18],18%
same,growth inhibition,[10]; at 50.0 µM,2.1%
same,growth inhibition,[11]; at 1.2 µM,2%
same,growth inhibition,[11]; at 3.7 µM,-1%
same,growth inhibition,[11]; [17],1%
same,growth inhibition,[11]; at 11.0 µM,4%
same,growth inhibition,[11]; at 33.0 µM,80% (active)
same,growth inhibition,[11]; [18],15%
same,growth inhibition,[11]; at 50.0 µM,-11.4%
same,growth inhibition,[11]; at 100.0 µM,97% (active)
same,growth inhibition,[12]; at 1.2 µM,-1%
same,growth inhibition,[12]; at 3.7 µM,7%
same,growth inhibition,[12]; at 11.0 µM,3%
same,growth inhibition,[12]; at 33.0 µM,94% (active)
same,growth inhibition,[12]; at 100.0 µM,98% (active)
same,growth inhibition,[13]; at 1.2 µM,-1%
same,growth inhibition,[13]; at 3.7 µM,-2%
same,growth inhibition,[13]; at 11.0 µM,-1%
same,growth inhibition,[13]; at 33.0 µM,75% (active)
same,growth inhibition,[13]; at 100.0 µM,99% (active)
same,growth inhibition,[14]; at 1.2 µM,-2%
same,growth inhibition,[14]; at 3.7 µM,-2%
same,growth inhibition,[14]; at 11.0 µM,6%
same,growth inhibition,[14]; at 33.0 µM,92% (active)
same,growth inhibition,[14]; at 100.0 µM,99% (active)
same,growth inhibition,[15]; [17],0%
same,growth inhibition,[15]; [18],96% (active)
same,growth inhibition,[15]; at 50.0 µM,96.5% (active)
same,growth inhibition,[16]; at 1.2 µM,0%
same,growth inhibition,[16]; at 3.7 µM,0%
same,growth inhibition,[16]; at 11.0 µM,2%
same,growth inhibition,[16]; at 33.0 µM,75% (active)
same,growth inhibition,[16]; at 100.0 µM,98% (active)
